# Data from the supplement of paper PMC4962491.
# ± gives the standard deviation of the averaged measurements.
# Tested on: FaDu
# Experiment: mitochondrial oxygen consumption rate normalised to cell number, Z score vs plate DMSO wells; higher = higher oxygen consumption (negative = OCR reduction)
# Details: treatment time 24 h, assay medium: 5 mM glucose, 5 mM pyruvate, 4 mM glutamine
# Method: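 Secondary screen: FaDu cells were incubated 24 h with the top 130 primary hits at 0.08, 0.4, 2 or 10 uM. Mitochondrial-specific OCR (basal minus antimycin A) was measured on a Seahorse XF96 in medium with 5 mM glucose, 5 mM pyruvate and 4 mM glutamine and normalised to Hoechst cell number. OCR score = (OCR - mean of plate DMSO wells) / SD of plate DMSO wells. Three repeats.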
# 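Also: compound exposure in DMEM (4 mM L-glutamine, 5 mM glucose), antimycin A injected at 2 µM after the basal reading and its residual OCR subtracted from basal.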
structure (smiles),measurement,setting,value
CNC(=O)c1cc(Oc2ccc(NC(=O)Nc3ccc(Cl)c(C(F)(F)F)c3)cc2)ccn1,mitochondrial oxygen consumption rate normalised,0.08 µM,-1.33 ± 0.69
same,mitochondrial oxygen consumption rate normalised,0.4 µM,-0.411 ± 0.42
same,mitochondrial oxygen consumption rate normalised,2 µM,-1.86 ± 0.2
same,mitochondrial oxygen consumption rate normalised,10 µM,-12.1 ± 0.9
CCOC(=O)CCC(=O)O[C@H]1[C@H](O[C@@H]2[C@@H](C)[C@H](O[C@H]3C[C@@](C)(OC)[C@@H](O)[C@H](C)O3)[C@@H](C)C(=O)O[C@H](CC)[C@@](C)(O)[C@H](O)[C@@H](C)C(=O)[C@H](C)C[C@@]2(C)O)O[C@H](C)C[C@@H]1N(C)C,mitochondrial oxygen consumption rate normalised,0.08 µM,-0.00592 ± 1.6
same,mitochondrial oxygen consumption rate normalised,0.4 µM,0.83 ± 0.89
same,mitochondrial oxygen consumption rate normalised,2 µM,-0.161 ± 1.9
same,mitochondrial oxygen consumption rate normalised,10 µM,1.22 ± 0.77
CN(C)C(=O)C(CCN1CCC(O)(c2ccc(Cl)cc2)CC1)(c1ccccc1)c1ccccc1,mitochondrial oxygen consumption rate normalised,0.08 µM,0.831 ± 1.1
same,mitochondrial oxygen consumption rate normalised,0.4 µM,0.616 ± 1.4
same,mitochondrial oxygen consumption rate normalised,2 µM,0.593 ± 1.7
same,mitochondrial oxygen consumption rate normalised,10 µM,-0.932 ± 1.7
Cc1ccc2c(Br)cc(Br)c(OC(=O)c3ccccc3)c2n1,mitochondrial oxygen consumption rate normalised,0.08 µM,1.43 ± 0.79
same,mitochondrial oxygen consumption rate normalised,0.4 µM,0.324 ± 0.71
same,mitochondrial oxygen consumption rate normalised,2 µM,-3.89 ± 1.2
same,mitochondrial oxygen consumption rate normalised,10 µM,-4.73 ± 1.5
CC(=O)[C@H]1CC[C@H]2[C@@H]3CCC4=CC(=O)CC[C@]4(C)[C@H]3CC[C@]12C,mitochondrial oxygen consumption rate normalised,0.08 µM,-0.339 ± 1.3
same,mitochondrial oxygen consumption rate normalised,0.4 µM,0.321 ± 0.92
same,mitochondrial oxygen consumption rate normalised,2 µM,-0.631 ± 1.3
same,mitochondrial oxygen consumption rate normalised,10 µM,-1.18 ± 0.26
CO[C@H]1C[C@H](O[C@H]2[C@H](C)O[C@@H](O[C@@H]3/C(C)=C/C[C@@H]4C[C@@H](C[C@]5(C=C[C@H](C)[C@@H](C6CCCCC6)O5)O4)OC(=O)[C@@H]4C=C(C)[C@@H](O)[C@H]5OC/C(=C\C=C\[C@@H]3C)[C@]54O)C[C@@H]2OC)O[C@@H](C)[C@@H]1O,mitochondrial oxygen consumption rate normalised,0.08 µM,0.113 ± 1.2
same,mitochondrial oxygen consumption rate normalised,0.4 µM,1.33 ± 0.39
same,mitochondrial oxygen consumption rate normalised,2 µM,-0.504 ± 1.2
same,mitochondrial oxygen consumption rate normalised,10 µM,-2.82 ± 1.1
O=[N+]([O-])c1ccc(O)c2ncccc12,mitochondrial oxygen consumption rate normalised,0.08 µM,0.333 ± 0.4
same,mitochondrial oxygen consumption rate normalised,0.4 µM,1.67 ± 1.1
same,mitochondrial oxygen consumption rate normalised,2 µM,-0.415 ± 1.2
same,mitochondrial oxygen consumption rate normalised,10 µM,-3.63 ± 2.5
O=C1C(O)=C([C@H]2CC[C@H](c3ccc(Cl)cc3)CC2)C(=O)c2ccccc21,mitochondrial oxygen consumption rate normalised,0.08 µM,-0.607 ± 2.4
same,mitochondrial oxygen consumption rate normalised,0.4 µM,1.63 ± 1.6
same,mitochondrial oxygen consumption rate normalised,2 µM,-0.111 ± 2.5
same,mitochondrial oxygen consumption rate normalised,10 µM,-3.55 ± 2.2
C=C1CC[C@H](O)C/C1=C/C=C1\CCC[C@]2(C)[C@@H]([C@H](C)/C=C/[C@H](C)C(C)C)CC[C@@H]12,mitochondrial oxygen consumption rate normalised,0.08 µM,-1.49 ± 2.4
same,mitochondrial oxygen consumption rate normalised,0.4 µM,-0.211 ± 0.41
same,mitochondrial oxygen consumption rate normalised,2 µM,-1.83 ± 1.7
same,mitochondrial oxygen consumption rate normalised,10 µM,-2.44 ± 1.9
Nc1ccc2cc3ccc(N)cc3nc2c1,mitochondrial oxygen consumption rate normalised,0.08 µM,0.988 ± 0.79
same,mitochondrial oxygen consumption rate normalised,0.4 µM,1.43 ± 0.73
same,mitochondrial oxygen consumption rate normalised,2 µM,-2.56 ± 1.5
same,mitochondrial oxygen consumption rate normalised,10 µM,-6.68 ± 1.4
